Drawing on PubChem BioAssay, this text covers composite z-score for 35 molecules.

Test system in the first experiment: not listed separately
Put plainly: small-molecule binders of probe aInhba, primary screen, biochemical, small-molecule microarray, 635/667 nm fluorescence (AID 1148).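 Further: score merges 667nm spot fluorescence with signal-to-noise for antibody binding to printed compounds.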 Conditions: higher = more signal.
Turning to `CC(C)(C)OC(=O)CC[C@]1(C(=O)O)N=C(c2ccc(OCCCO)cc2)O[C@H]1c1ccccc1`, the composite z-score was -0.102.
On the same count and under the same terms, next, `C=C(/C=C/CNS(=O)(=O)c1ccc(C)cc1)[C@H](O)[C@H]1CCCN1S(=O)(=O)c1ccccc1[N+](=O)[O-]`: -0.0791; `CCOC(=O)C1=CC[C@@H](c2ccccc2C(F)(F)F)N(S(=O)(=O)c2ccc(C)cc2)C1`: 0.693.
Regarding `CN(C)CCCN1C(=O)[C@@]2(c3ccc([N+](=O)[O-])cc3)CC(=O)N(CC34CC5CC(CC(C5)C3)C4)[C@@H]2c2ccc(CO)cc21`, the composite z-score was -0.0963.
On the same count and under the same terms, the value for `CN1C2C=C(CCCO)C(C3C(=O)N(C(N)=O)C(=O)C32)C1c1cccs1` (stereo unspecified) was -0.0963; that for `CCOC(=O)C1=CC[C@@H](c2ccc([N+](=O)[O-])cc2)N(S(=O)(=O)c2ccc(C)cc2)[C@H]1c1ccccc1` was 0.165.

For a further experiment, the target named is Torsin-1A (Homo sapiens) (UniProt O14656). Put plainly: torsin A binders from cell lysate, primary screen, small-molecule microarray, wild-type, 635/667 nm (AID 1149). As to conditions: COS7 hTOR1A-WT lysate, 635 nm fluorescence, higher = more signal.
Torsin-1A (Homo sapiens), sequence (O14656 whole entry, looked up): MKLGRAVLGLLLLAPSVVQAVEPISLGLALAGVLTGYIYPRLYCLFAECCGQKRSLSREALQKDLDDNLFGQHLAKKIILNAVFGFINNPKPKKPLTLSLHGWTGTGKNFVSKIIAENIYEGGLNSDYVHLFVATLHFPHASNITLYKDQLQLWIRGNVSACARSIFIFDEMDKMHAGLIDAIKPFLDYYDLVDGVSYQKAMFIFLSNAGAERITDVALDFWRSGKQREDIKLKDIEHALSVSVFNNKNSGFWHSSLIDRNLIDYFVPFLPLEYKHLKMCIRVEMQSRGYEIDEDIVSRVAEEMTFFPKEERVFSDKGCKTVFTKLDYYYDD
The molecule `O=C1OCC=C[C@H]2OC34C=CCN(c5ccc(Cl)cc5)C(=O)[C@H]3N(CCCCCO)C(=O)[C@@H]4[C@@H]12` (stereo partly specified) returned a composite z-score of 0.172.
As to `CC(C)(C)OC(=O)CC[C@]1(C(=O)NCCN2CCOCC2)N=C(c2ccc(OCCCO)cc2)O[C@H]1c1ccccc1N=[N+]=[N-]`, the composite z-score came to 0.0272.
The same measure, in the same setting: next, `COC(=O)C1(Cc2ccccc2)C=C2C(=C(c3ccccc3)C(=O)C2C)CN1` (stereo unspecified): 0.0676.
`COc1cc(CO)cc(I)c1O[C@H]1C=C(C(=O)NCCO)C[C@@H](N(CC2CCCCC2)C(=O)c2ccc(C(F)(F)F)cc2)[C@@H]1O`: the composite z-score stood at 0.0494.
Still for that read-out and setting: next, `COc1ccc([Si](C)(C)[C@H]2[C@H](CCn3cc(CCO)nn3)O[C@@]3(C(=O)N(Cc4ccc(N5C(=O)c6cccc7cccc5c67)cc4)c4ccccc43)[C@@H]2C)cc1`: 0.316.
As to `CC=CC(O)C1C=CC2C(=O)N(C)C(=O)C2N1Nc1ccc([N+](=O)[O-])cc1[N+](=O)[O-]` (stereo unspecified), the composite z-score is 0.316.
The molecule `COCCCNC(=O)[C@]1(Cc2ccccc2N=[N+]=[N-])N=C(c2ccc(OCCCO)cc2)O[C@@H]1c1ccccc1N=[N+]=[N-]` displayed a composite z-score of 0.238.
Same read-out and setting: the value for `[N-]=[N+]=NCc1ccccc1C[C@@]1(C(N)=O)N=C(c2ccc(OCCCO)cc2)O[C@@H]1c1ccccc1CN=[N+]=[N-]` was 0.549; that for `O=C1NC(=O)C2C1C=CC(C(O)c1ccc3c(c1)OCO3)N2Nc1ccccn1` (stereo unspecified) was 0.546; that for `O=C1C[C@]2(c3ccc([N+](=O)[O-])cc3)C(=O)N(Cc3ccccc3)c3cc(CO)ccc3[C@H]2N1CC12CC3CC(CC(C3)C1)C2` was -0.659.
The molecule `COc1cc2c(cc1OC)CN(C(=O)[C@H]1[C@@H]3C(=O)O[C@@H](c4ccccc4)[C@@H](c4ccccc4)N3[C@@H](c3ccc(OCCO)cc3)[C@]13C(=O)Nc1ccc(C#CCCO)cc13)CC2` registered a composite z-score of 0.272.
Same read-out and setting: the value for `CC(C)NC(=O)[C@@]1(C)c2ccccc2C(=O)N(C(C)C)[C@H]1c1ccc(CO)cc1` was -3.17; that for `C=CCC(OC(C)=O)[C@@H]1[C@@H](N(Cc2cc3ccccc3o2)C(=O)Cc2ccc(F)cc2)c2cc(OCCCO)ccc2N1C(=O)c1ccc2ccccc2n1` (stereo partly specified) was -0.398.
As for `O=C1O[C@@H](c2ccccc2)[C@@H](c2ccccc2)N2[C@@H](c3ccc(O)cc3)[C@]3(C(=O)Nc4ccc(C#CCCO)cc43)[C@@H](C(=O)Nc3nc4ccccc4s3)[C@H]12`, the composite z-score is -0.363.
`C=C(CCCC)/C(=C/C[C@@H](OC(C)=O)c1ccc(CO)o1)c1cc(C(=O)OC)ccc1OC`: the composite z-score turned out to be 0.436.
With `O=C1OC[C@@H](c2ccccc2)N2CC(/C=C/c3ccccc3)=CC12` (stereo partly specified), the composite z-score is -0.872.
Same read-out and setting: next, `CCOC(=O)[C@H]1C/C=C/C[C@H](C(=O)OCC)C(=O)O[C@H]2[C@@H](OC)O[C@H](CO)[C@@H](OC(=O)CCc3ccccc3)[C@@H]2OC1=O`: -0.407; `[N-]=[N+]=Nc1ccccc1C[C@@]1(C(=O)O)N=C(c2ccc(OCCCO)cc2)O[C@@H]1c1ccccc1`: 0.0324.
`CC(C)(C)N1CC=CC23O[C@@H]4C=CCOC(=O)[C@@H]4[C@H]2C(=O)N(CCCO)[C@@H]3C1=O` (stereo partly specified) displayed a composite z-score of 0.213.
The same measure, in the same setting: the value for `COC1(C)CN(Cc2ccccc2Br)[C@H](/C=C/c2ccccc2)[C@H](Cc2ccccc2)O1` (stereo partly specified) was -0.558; that for `O=C(N1CCCCC1)[C@@]1(Cc2ccccc2)COC(c2ccc(OCCCO)cc2)=N1` was 0.442.
Still for that read-out and setting: the value for `COC(=O)[C@@]1(Cc2ccc(F)cc2)[C@H]2c3cc(C(=O)N4CCCC4)n(CCc4c[nH]c5ccc(OC)cc45)c3C[C@H]2CN1C(=O)c1ccccc1` was 0.844; that for `[N-]=[N+]=Nc1ccccc1[C@@H]1OC(c2ccc(OCCCO)cc2)=N[C@]1(CCS(=O)(=O)c1ccccc1)C(=O)NCCN1CCOCC1` was 1.13; that for `CN1C(=O)C2C=CC(C(O)c3c(F)cccc3Cl)N(Nc3ccccc3)C2C1=O` (stereo unspecified) was -0.353.
Turning to `COC(=O)[C@@]1(Cc2ccccc2)[C@H]2c3cc(C(=O)N4CCCC4)[nH]c3C[C@H]2CN1C(=O)c1ccccc1`, the composite z-score worked out at 0.223.
On the same count and under the same terms, the value for `NCCCCCCNC(=O)[C@H]1C[C@H]2C(=O)N[C@@H](Cc3ccccc3)C(=O)N2[C@H]1c1ccc(O)cc1` was 2.14.
Same read-out and setting: next, `C[N+](C)(C)CCCC[C@@H]1NC(=O)[C@@H]2C[C@H](C(=O)O)[C@H](c3ccc(O)cc3)N2C1=O`: -1.07; `C=C(CCCC)C(=O)CC[C@@H](OC(=O)c1cccnc1)c1ccccc1OCCO`: 0.417.
Still for that read-out and setting: next, `O=C1O[C@@H](c2ccccc2)[C@@H](c2ccccc2)N2[C@@H](c3ccccc3OCCO)[C@]3(C(=O)Nc4ccccc43)[C@@H](C(=O)NC[C@H](O)c3ccccc3)[C@H]12`: 0.604; `CC(C)(C)OC(=O)CC[C@]1(C(=O)O)N=C(c2ccc(OCCCO)cc2)O[C@H]1c1ccccc1`: -0.272; `C=C(/C=C/CNS(=O)(=O)c1ccc(C)cc1)[C@H](O)[C@H]1CCCN1S(=O)(=O)c1ccccc1[N+](=O)[O-]`: 0.361.
Turning to `CCOC(=O)C1=CC[C@@H](c2ccccc2C(F)(F)F)N(S(=O)(=O)c2ccc(C)cc2)C1`, the composite z-score was -0.117.
On the same count and under the same terms, next, `CN(C)CCCN1C(=O)[C@@]2(c3ccc([N+](=O)[O-])cc3)CC(=O)N(CC34CC5CC(CC(C5)C3)C4)[C@@H]2c2ccc(CO)cc21`: -0.524; `CN1C2C=C(CCCO)C(C3C(=O)N(C(N)=O)C(=O)C32)C1c1cccs1` (stereo unspecified): 0.21; `CCOC(=O)C1=CC[C@@H](c2ccc([N+](=O)[O-])cc2)N(S(=O)(=O)c2ccc(C)cc2)[C@H]1c1ccccc1`: 0.149.
